An excerpt weighted towards active compounds, which were near 1.2% of everything screened.
ABCB6 inh MLPCN = ABCB6 transporter inhibitors, primary screen, K562-ABCB6 cells, flow cytometry, MLPCN library | fluorescence ratio to DMSO, % at 10 µM | actives 0.19% (n = 360,000) | K562-ABCB6 porphyrin accumulation, 1 h; active compounds read low;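 active = fluorescence ratio to DMSO below 75%, the collection mean minus 3 SD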;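 note: signal is porphyrin accumulated inside mitochondria; 100% equals median channel fluorescence of DMSO control wells; lower ratio means ABCB6 inhibition with less porphyrin fluorescence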
SKN-1 inh = suppressors of acrylamide-induced Pgst-4::GFP reporter in worms, primary screen, SKN-1 inhibitor project, whole organism, uHTS, GFP/RFP fluorescence ratio, strain VP596 | AID 624304, 2012 | C. elegans VP596 Pgst-4::GFP/RFP ratio, 24 h | actives 0.49% (n = 360,000) | inhibition, % at 21.8 µM;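 active = interference check ratio from 0.5 to 1.5 plus GFP to RFP signal ratio inhibition reaching or exceeding a fixed threshold, cut at about 30% in these data, passing the limit was not always enough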
VLA-4 inh = inhibition in human VLA-4 binding assay, primary screen, VLA-4 allosteric modulator project, MLPCN library, flow cytometry, VLA-4 expressing cells | Integrin alpha-4 (Homo sapiens), P13612 | ligand binding flow cytometry | inhibition, % (about 7 µM as worked out from the volumes in the protocol) | actives 0.2% (n = 330,000) | AID 2557, 2010; in the data active = inhibition above about 50%
CR mimetic SO = reduction of superoxide in aged yeast, primary screen, HTS | S. cerevisiae aged cells, superoxide DHE fluorescence; active compounds read low | superoxide response (% of plate mean), % at 10 µM | actives 0.18% (n = 330,000);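 active = superoxide response under a set limit, about three screen SD below normal, cut at about 65% in these data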;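 note: yeast aged for seven days with compound at 30 °C before DHE staining; 100% = average MFI of all compound-treated wells on the plate with controls excluded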
Platelet DG rel = inhibitors of platelet dense granule secretion, primary screen, cell-based, MLPCN, human platelets; human platelet-rich plasma, SFLLRN dense granule ATP release, luminescence; inhibition, %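 (compounds screened at 7.5 µM in platelet-rich plasma)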; actives 0.22% (n = 300,000); AID 1663, 2009;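 active = mean replicate score, as percent of positive control, at or above 50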
The depositor's hits bear a star; . = not tested or not shown.

SMILES	ABCB6 inh MLPCN	SKN-1 inh	VLA-4 inh	CR mimetic SO	Platelet DG rel
COc1cc(/C=C(\C#N)C(=O)NCC2CCCO2)ccc1OCC(N)=O (stereo unspecified)	101.0	5.9	15.2	91.2	-3.5
Cc1ccc(NC(=O)C2(C)CCN2Cc2cccc3c2OCO3)cc1O (stereo unspecified)	103.0	7.0	.	.	.
CC(C)c1cc(Cn2c3ccccc3c(=O)n2C(C)Cn2cc(-c3ccccc3)nn2)on1 (stereo unspecified)	.	-2.4	.	.	.
COc1ccc(N=C2S/C(=C\c3ccc(OC(C)C(=O)O)c(OC)c3)C(=O)N2CCc2c[nH]c3ccccc23)cc1 (stereo unspecified)	94.0	2.7	.	.	-0.6
Cc1ccccc1-c1cc(=O)c2ccccc2o1	101.0	4.2	5.6	107.9	.
CCC(C)CCCCNC1=NCCS1 (stereo unspecified)	101.0	6.5	5.7	88.4	-13.6
O=C(CC1Sc2ccccc2NC1=O)NNc1cc(Cl)ccc1Cl (stereo unspecified)	99.0	40.5*	.	.	.
COc1cc(/C=C2\SC(=Nc3ccccc3)N(CCc3c[nH]c4ccccc34)C2=O)ccc1OC(C)C(=O)O (stereo unspecified)	73.0*	-3.1	-4.2	108.5	5.9
Cc1ccccc1NC(=O)CSC1=C(C#N)C(c2ccsc2)CC(=O)N1 (stereo unspecified)	103.0	37.5*	-14.1	104.3	12.7
O=C(Nc1ccc(-c2nc3cccnc3s2)cc1)C1CCCO1 (stereo unspecified)	99.0	-8.4	0.0	110.6	97.5*
Cc1ccc(-c2[nH]ncc2/C=C(\C#N)C(=O)NC2CCCCC2)cc1	96.0	58.6*	-5.8	89.9	0.9
Cc1onc(-c2ccccc2)c1C(=O)Nc1nc2c(s1)C(=O)CC(C)(C)C2	101.0	40.3*	-10.6	98.0	1.5
CCCCn1nnnc1C(c1cc2ccccc2o1)N(CCN(C)C)Cc1ccccc1 (stereo unspecified)	111.0	2.2	.	.	.
Cc1ccc(N2C(=O)c3ccccc3C2O)nc1 (stereo unspecified)	.	.	-2.3	109.8	77.6*
O=C(NCc1cccs1)c1ccc(-c2ccc(F)c(F)c2)c2ccoc12	86.0	16.4	.	.	.
O=C(CC1Sc2ccccc2NC1=O)NNc1ccc(F)cc1 (stereo unspecified)	96.0	12.5	.	.	.
N/C(=N\OC(=O)c1ccccc1Cl)c1ccccc1	95.0	61.5*	10.1	90.3	40.3
COc1ccc(C(=O)C(/C=N/O)=N/Nc2ccc(F)cc2)cc1	102.0	0.8	-9.5	106.0	2.0
Cn1nc(C(C)(C)C)cc1C(=O)N1CCCCC1c1cc(C(=O)NCc2cccnc2)no1 (stereo unspecified)	99.0	7.3	.	.	.
CCn1c(C)c(C)c2cc(C(=O)N3CCN(c4ccccc4)CC3)ccc21	100.0	46.2*	3.5	78.0	2.6
COc1ccc(C2=Nc3ccccc3NC(=O)C2N(CCc2ccccc2)C(=O)c2cccs2)cc1 (stereo unspecified)	91.0	7.6	.	.	.
CCCN(CCC)C(C(=O)Nc1cccc(OC)c1)c1ccccc1 (stereo unspecified)	83.0	-4.8	7.2	106.2	-4.9
O=c1[nH]c2cc3c(cc2cc1CN(CCc1ccccc1)Cc1nnnn1C1CCCC1)OCCO3	.	.	.	.	49.8*
C#Cc1ccc(NC(=O)C2(C)CCN2C(=O)Cc2ccc(C(C)C)cc2)cc1 (stereo unspecified)	85.0	12.4	.	.	.
Clc1ccccc1Nc1nnc(-c2ccncc2)s1	76.0	-5.8	5.4	103.0	68.8*
SMILES	ABCB6 inh MLPCN	SKN-1 inh	VLA-4 inh	CR mimetic SO	Platelet DG rel
O=C1CC(NNC(=O)c2ccc(Br)cc2)C(=O)N1 (stereo unspecified)	99.0	42.8*	0.4	88.4	.
O=C(CN1CCN(S(=O)(=O)c2ccc(Br)cc2)CC1)Nc1ccc2c(c1)OCO2	95.0	34.6*	11.2	108.5	-2.7
COC(=O)[C@H](CC(C)C)NC(=O)CC[C@H]1O[C@@H](n2cc(C)c(=O)[nH]c2=O)C[C@@H]1O	96.0	10.0	.	.	.
COc1ccc2cc(C(=O)NCc3ccccc3)c(=O)oc2c1	98.0	-1.2	-4.3	97.7	-2.4
Cc1cc2ccccc2n1CCNC(=O)C1CCCC1	110.0	37.5*	-1.8	94.1	0.7
CCOC(=O)c1c(-c2cccs2)csc1NC(=O)CN1CC(C)OC(C)C1 (stereo unspecified)	99.0	36.7*	-2.1	98.1	6.6
COC(=O)C(C#N)c1nc2ccccc2nc1N1CCN(Cc2ccc3c(c2)OCO3)CC1 (stereo unspecified)	.	.	-13.9	82.4	55.9*
CCc1nc2c(OCc3ccc(OC(F)F)cc3)cccn2c1N(C)C(=O)c1ccc(OC)cc1	99.0	9.3	.	.	.
CC(C)N(C)c1ncnc2c1ncn2[C@H]1CN(Cc2ccc(F)cc2)C[C@@H](CO)O1	90.0	9.2	.	.	.
COC(=O)[C@@]12C[C@@H](CC(=O)NCCCCc3ccccc3)C(=O)N(Cc3cccc4ccccc34)C1=CCC(C)(C)C2	.	6.2	.	.	.
Cc1ccccc1NC(=O)Cc1nc(COC(=O)c2cccc(O)c2)cs1	96.0	41.8*	0.9	101.4	.
CCOC(=O)Cc1c(-c2cccc(Br)c2)nc2c3ccccc3ccn12	104.0	8.6	.	.	.
Cc1ccc(CCNC(=O)c2coc3nc4ccccc4nc23)cc1	.	37.4*	-21.5	102.2	2.8
Nc1ncnc2c1ncn2[C@@H]1O[C@H](CO)[C@@H](O)[C@H]1O	89.0	10.3	0.9	107.3	80.9*
Clc1ccc(-c2nnsc2SCc2ccccc2)cc1	103.0	36.1*	6.3	94.9	2.0
CCOc1ccc(NC(=O)NC2(C(=O)NCc3ccco3)CCCCC2)cc1	89.0	7.6	5.7	83.0	7.2
COc1cccc(C(c2sc3ncnn3c2O)N2CC(C)OC(C)C2)c1 (stereo unspecified)	96.0	35.4*	11.5	84.3	-1.7
CCOC(=O)c1ccc(NC(=O)c2nc[nH]c2C(=O)N[C@H](C)CO)cc1	108.0	1.7	.	.	.
Cc1ccc(C)c(N2CCN(C(c3ccc(N(C)C)cc3)c3nnnn3C(C)(C)C)CC2)c1 (stereo unspecified)	98.0	45.7*	-3.3	101.5	-1.4
N/C(=N\OC(=O)c1ccc(Cl)cc1)c1cccnc1	93.0	28.9*	16.9	95.6	2.0
O=C(c1ccc(Cl)cc1)N1CCN(c2ccc(N3CCOCC3)nn2)CC1	89.0	0.6	.	.	.
COc1cccc2sc3cc(C#Cc4ccccn4)ccc3c(=O)c12	98.0	3.0	-8.2	83.1	.
CCNC(=S)Nc1ccc2c(c1)c(=O)n(C)n2-c1ccc(C(C)(C)C)cc1	94.0	6.8	.	.	.
O=C(NCc1ccc(F)cc1)C1CCC(CNc2c(N3CCCCC3)c(=O)c2=O)CC1 (stereo unspecified)	96.0	-17.0	-5.1	63.5*	11.4
CCn1c2ccccc2c2cc(NC(=O)CSc3nnc(-c4cccc(OC)c4)n3N)ccc21	93.0	20.5	-8.5	105.1	-0.2
CN1CCN(c2ccc(NC(=O)c3ccc(Oc4ccccc4)cc3)cc2)CC1	99.0	37.4*	3.0	99.4	-12.0
COc1cc2sc3ccc(C#Cc4ccc(N)cc4)cc3c(=O)c2cc1OC	101.0	39.7*	-15.7	96.1	-2.3
Cc1c(S(=O)(=O)N2CCCC(C)C2)c(=O)n(C)c(=O)n1C (stereo unspecified)	98.0	-7.3	6.8	92.2	-48.7

Compound activity from PubChem BioAssay.
